Consider one sequence from article PMC7862700, “An all-to-all approach to the identification of sequence-specific readers for epigenetic DNA modifications on cytosine”.

Common to all, as to experiment: DAPPL (digital affinity profiling via proximity ligation, sequencing); 10 mM Tris-HCl pH 7.5, 50 mM NaCl, 1 mM DTT, 4% glycerol, room temperature, 30 min; GST-TFs on glutathione beads, 16-mer random dsDNA library, 0.1% formaldehyde crosslink after washing; high values mean tight binding
In one test the target is T1, FLI1 (Homo sapiens, UniProt Q01543 1-452).
T1 sequence: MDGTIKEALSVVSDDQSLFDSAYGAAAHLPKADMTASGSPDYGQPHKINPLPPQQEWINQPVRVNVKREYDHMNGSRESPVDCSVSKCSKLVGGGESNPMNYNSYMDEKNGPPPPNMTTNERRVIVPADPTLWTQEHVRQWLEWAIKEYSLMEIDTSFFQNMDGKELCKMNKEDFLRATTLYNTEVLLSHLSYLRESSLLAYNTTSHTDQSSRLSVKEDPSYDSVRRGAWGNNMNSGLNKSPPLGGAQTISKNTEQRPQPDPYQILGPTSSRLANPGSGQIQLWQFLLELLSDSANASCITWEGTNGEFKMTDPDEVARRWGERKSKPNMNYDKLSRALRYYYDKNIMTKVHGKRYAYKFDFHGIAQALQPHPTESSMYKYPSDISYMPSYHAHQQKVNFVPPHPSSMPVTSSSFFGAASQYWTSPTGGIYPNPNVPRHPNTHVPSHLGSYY
The note with it: protein: recombinant; tags: N-terminal GST; dsDNA, one strand shown. The method, boiled down: (§1)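 Sequencing on an Illumina NextSeq500 followed washing, crosslinking with 0.1% formaldehyde, proximity ligation (BsaI/T4 ligase, 1 h, 37 °C) and PCR amplification of pools that had been incubated for 30 min at room temperature with 200 nmole of a random double-stranded 16-mer DNA library in Tris/NaCl/DTT/glycerol buffer. Each pool held DNA-barcoded human transcription factors, expressed in yeast as GST fusions and captured on glutathione beads, plus a tag-only sample. Binding signal is a hexamer's read frequency for a factor divided by its frequency in the tag-only sample.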

The target in a further test is T2, ELK1 (Homo sapiens, UniProt P19419 1-428).
T2 sequence: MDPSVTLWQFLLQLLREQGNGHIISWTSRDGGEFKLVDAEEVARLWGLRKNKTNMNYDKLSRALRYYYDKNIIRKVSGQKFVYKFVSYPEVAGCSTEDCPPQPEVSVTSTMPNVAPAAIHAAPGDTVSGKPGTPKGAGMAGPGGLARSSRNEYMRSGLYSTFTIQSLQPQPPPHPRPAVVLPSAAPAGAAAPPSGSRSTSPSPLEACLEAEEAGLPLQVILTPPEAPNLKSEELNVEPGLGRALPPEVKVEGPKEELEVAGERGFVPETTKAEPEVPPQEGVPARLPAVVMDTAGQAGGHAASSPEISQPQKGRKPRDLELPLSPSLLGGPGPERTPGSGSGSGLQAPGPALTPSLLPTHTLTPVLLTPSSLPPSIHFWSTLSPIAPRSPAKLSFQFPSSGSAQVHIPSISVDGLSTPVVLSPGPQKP
The conditions noted are these: protein: recombinant; tags: N-terminal GST; dsDNA, one strand shown. The essentials: as §1

Another test concerns the target T3, GABPA (Homo sapiens, UniProt Q06546 1-454).
T3 sequence: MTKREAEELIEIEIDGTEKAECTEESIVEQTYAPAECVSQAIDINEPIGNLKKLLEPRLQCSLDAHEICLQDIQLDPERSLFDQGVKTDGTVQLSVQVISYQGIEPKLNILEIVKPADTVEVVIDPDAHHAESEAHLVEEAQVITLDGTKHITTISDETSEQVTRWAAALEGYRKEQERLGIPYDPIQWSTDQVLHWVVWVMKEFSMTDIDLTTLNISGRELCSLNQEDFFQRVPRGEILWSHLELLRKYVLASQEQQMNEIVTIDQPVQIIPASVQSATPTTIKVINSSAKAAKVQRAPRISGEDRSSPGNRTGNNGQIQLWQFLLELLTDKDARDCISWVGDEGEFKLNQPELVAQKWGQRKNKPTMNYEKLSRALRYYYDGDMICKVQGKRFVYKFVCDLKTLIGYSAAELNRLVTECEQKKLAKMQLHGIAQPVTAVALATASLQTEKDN
The conditions noted are these: protein: recombinant; tags: N-terminal GST; dsDNA, one strand shown. The essentials: as §1

The next test deals with T4, ERG (Homo sapiens, UniProt P11308 1-479).
T4 sequence: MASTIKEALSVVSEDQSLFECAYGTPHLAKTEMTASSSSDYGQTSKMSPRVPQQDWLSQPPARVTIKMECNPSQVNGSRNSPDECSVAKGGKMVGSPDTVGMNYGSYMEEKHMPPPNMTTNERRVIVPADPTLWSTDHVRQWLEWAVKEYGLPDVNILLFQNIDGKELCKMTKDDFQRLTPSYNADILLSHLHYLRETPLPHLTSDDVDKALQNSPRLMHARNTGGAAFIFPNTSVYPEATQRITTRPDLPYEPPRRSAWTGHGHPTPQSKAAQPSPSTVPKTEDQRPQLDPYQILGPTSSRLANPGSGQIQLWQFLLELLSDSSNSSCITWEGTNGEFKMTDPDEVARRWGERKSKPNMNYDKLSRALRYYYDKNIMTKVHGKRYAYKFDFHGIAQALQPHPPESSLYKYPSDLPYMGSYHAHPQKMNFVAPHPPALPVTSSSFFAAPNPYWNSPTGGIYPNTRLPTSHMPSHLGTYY
The conditions noted are these: protein: recombinant; tags: N-terminal GST; dsDNA, one strand shown. The essentials: as §1

For a further test, the target named is ELF1 (Homo sapiens, UniProt P32519 1-619). The note with it: protein: recombinant; tags: N-terminal GST; dsDNA, one strand shown. The method, boiled down: as §1
The target in a further test is T5, EHF (Homo sapiens, UniProt Q9NZC4 1-300).
T5 sequence: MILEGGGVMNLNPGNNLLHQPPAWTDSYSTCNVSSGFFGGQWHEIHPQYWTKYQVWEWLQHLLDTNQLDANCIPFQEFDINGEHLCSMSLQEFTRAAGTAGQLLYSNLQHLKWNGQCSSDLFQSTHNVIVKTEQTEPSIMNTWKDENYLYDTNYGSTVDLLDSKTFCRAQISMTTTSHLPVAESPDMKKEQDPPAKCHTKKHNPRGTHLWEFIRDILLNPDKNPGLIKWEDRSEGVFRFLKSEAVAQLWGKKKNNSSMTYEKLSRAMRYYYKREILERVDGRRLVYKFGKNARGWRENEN
The conditions noted are these: protein: recombinant; tags: N-terminal GST; dsDNA, one strand shown. The method, boiled down: as §1

A further test has as its target SPI1 (Homo sapiens, UniProt P17947 1-270). The conditions noted are these: protein: recombinant; tags: N-terminal GST; dsDNA, one strand shown. The method, boiled down:
as §1

A further test has as its target SPIB (Homo sapiens, UniProt Q01892 1-262). The conditions noted are these: protein: recombinant; tags: N-terminal GST; dsDNA, one strand shown. The method, boiled down: as §1
In another test the target is T6, ELK3 (Homo sapiens, UniProt P41970 1-407).
T6 sequence: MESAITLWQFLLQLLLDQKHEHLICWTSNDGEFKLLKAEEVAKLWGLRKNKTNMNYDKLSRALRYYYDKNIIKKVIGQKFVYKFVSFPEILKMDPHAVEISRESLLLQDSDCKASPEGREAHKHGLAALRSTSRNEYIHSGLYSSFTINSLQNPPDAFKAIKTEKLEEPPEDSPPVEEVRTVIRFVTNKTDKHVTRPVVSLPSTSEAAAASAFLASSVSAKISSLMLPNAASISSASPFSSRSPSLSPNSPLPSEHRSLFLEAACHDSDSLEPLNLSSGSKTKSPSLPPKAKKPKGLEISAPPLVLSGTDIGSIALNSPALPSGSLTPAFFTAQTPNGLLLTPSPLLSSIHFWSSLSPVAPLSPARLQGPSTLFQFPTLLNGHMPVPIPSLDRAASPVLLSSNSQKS
The conditions noted are these: protein: recombinant; tags: N-terminal GST; dsDNA, one strand shown. The essentials:
as §1

A further test addresses T7, FEV (Homo sapiens, UniProt Q99581 1-238).
T7 sequence: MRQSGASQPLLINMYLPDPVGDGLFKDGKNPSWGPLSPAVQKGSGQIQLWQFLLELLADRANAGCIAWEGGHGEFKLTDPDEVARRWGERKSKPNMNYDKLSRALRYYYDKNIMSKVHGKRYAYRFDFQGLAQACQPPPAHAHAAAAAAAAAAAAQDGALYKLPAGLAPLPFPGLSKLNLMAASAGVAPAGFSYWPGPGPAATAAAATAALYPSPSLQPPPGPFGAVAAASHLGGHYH
The conditions noted are these: protein: recombinant; tags: N-terminal GST; dsDNA, one strand shown. The essentials: as §1

The target in a further test is ETV5 (Homo sapiens, UniProt P41161 1-510). The conditions noted are these: protein: recombinant; tags: N-terminal GST; dsDNA, one strand shown. The essentials: as §1
Another test deals with HSF1 (Homo sapiens, UniProt Q00613 1-529). The conditions noted are these: protein: recombinant; tags: N-terminal GST; chain copies: 3; dsDNA, one strand shown. The method, boiled down: as §1
The target of another test is T8, SPIC (Homo sapiens, UniProt Q8N5J4 1-248).
T8 sequence: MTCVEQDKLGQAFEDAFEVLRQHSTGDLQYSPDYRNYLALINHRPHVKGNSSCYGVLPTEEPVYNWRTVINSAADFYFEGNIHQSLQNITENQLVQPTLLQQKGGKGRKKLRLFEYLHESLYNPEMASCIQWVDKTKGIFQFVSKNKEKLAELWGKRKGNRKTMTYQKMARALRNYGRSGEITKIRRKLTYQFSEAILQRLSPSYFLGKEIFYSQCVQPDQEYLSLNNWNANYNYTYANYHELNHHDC
The note with it: protein: recombinant; tags: N-terminal GST; dsDNA, one strand shown. The method, boiled down:
as §1

A further test concerns the target ELF4 (Homo sapiens, UniProt Q99607 1-663). The note with it: protein: recombinant; tags: N-terminal GST; dsDNA, one strand shown. The essentials:
as §1

In another test the target is T9, ELK4 (Homo sapiens, UniProt P28324-2 1-405).
T9 sequence: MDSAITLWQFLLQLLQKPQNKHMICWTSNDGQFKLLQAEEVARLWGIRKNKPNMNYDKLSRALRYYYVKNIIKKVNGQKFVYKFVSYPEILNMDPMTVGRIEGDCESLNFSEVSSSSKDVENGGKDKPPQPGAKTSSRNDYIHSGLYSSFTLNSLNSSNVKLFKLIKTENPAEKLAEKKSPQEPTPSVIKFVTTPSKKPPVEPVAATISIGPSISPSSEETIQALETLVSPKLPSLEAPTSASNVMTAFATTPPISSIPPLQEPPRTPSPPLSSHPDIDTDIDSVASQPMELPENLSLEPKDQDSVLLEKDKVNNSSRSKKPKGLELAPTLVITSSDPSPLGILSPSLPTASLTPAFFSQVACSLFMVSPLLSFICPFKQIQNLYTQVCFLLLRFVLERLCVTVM
The note with it: protein: recombinant; tags: N-terminal GST; dsDNA, one strand shown. The essentials: as §1

A further test concerns the target T10, ETV2 (Homo sapiens, UniProt O00321 1-342).
T10 sequence: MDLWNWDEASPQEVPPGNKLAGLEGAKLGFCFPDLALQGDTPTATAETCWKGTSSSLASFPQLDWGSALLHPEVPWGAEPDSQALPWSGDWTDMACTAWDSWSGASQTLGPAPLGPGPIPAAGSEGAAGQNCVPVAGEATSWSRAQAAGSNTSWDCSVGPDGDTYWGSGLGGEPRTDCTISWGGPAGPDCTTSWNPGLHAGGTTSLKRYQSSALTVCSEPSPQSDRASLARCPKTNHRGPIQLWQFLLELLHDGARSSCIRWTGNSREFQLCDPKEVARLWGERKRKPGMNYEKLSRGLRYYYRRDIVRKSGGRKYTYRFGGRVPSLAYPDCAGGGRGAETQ
The conditions noted are these: protein: recombinant; tags: N-terminal GST; dsDNA, one strand shown. The essentials: as §1

A further test concerns the target T11, ELF3 (Homo sapiens, UniProt P78545 1-371).
T11 sequence: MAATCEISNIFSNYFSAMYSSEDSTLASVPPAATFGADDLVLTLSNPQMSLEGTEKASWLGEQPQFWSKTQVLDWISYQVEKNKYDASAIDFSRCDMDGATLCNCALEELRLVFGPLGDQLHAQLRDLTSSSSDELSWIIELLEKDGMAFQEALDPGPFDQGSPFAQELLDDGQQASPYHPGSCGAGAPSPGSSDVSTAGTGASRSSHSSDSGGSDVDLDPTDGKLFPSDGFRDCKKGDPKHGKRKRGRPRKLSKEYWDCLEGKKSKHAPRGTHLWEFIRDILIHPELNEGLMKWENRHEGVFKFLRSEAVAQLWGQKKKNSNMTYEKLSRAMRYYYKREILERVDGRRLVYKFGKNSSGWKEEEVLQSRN
The note with it: protein: recombinant; tags: N-terminal GST; dsDNA, one strand shown. The method, boiled down: as §1

A further test addresses ETV1 (Homo sapiens, UniProt P50549 1-477). The note with it: protein: recombinant; tags: N-terminal GST; dsDNA, one strand shown. The method, boiled down:
as §1

Sequence of HSF1 (Q00613 whole entry): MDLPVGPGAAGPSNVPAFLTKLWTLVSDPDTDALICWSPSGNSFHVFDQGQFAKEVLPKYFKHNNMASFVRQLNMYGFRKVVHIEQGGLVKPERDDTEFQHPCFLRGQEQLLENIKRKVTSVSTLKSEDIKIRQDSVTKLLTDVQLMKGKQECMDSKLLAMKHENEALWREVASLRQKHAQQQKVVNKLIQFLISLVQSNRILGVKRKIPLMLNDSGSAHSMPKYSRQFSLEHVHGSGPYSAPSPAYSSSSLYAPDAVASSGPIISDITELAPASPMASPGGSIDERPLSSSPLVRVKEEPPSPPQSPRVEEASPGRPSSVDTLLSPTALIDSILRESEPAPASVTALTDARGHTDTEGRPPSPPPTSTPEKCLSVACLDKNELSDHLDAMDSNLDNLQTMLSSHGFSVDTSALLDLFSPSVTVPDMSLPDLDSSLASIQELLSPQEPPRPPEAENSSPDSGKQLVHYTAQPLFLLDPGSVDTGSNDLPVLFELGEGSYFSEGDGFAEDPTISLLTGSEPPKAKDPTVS
Sequence of ELF1 (P32519 whole entry): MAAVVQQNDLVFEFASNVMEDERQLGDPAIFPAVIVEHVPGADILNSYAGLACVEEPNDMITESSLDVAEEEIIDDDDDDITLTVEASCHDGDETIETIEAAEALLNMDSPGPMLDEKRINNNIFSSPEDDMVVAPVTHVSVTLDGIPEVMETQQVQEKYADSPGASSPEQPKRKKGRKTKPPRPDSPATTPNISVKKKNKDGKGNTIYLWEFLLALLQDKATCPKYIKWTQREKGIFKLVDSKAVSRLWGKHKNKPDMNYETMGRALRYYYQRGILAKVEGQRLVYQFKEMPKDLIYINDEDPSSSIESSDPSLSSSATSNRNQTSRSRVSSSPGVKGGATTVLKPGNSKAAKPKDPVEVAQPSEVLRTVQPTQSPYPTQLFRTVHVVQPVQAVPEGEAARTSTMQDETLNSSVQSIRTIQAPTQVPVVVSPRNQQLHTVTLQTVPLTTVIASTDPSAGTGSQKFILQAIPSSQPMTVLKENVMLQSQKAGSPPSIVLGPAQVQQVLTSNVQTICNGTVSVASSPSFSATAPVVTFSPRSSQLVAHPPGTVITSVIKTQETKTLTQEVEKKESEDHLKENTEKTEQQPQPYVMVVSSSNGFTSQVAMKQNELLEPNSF
Sequence of ETV5 (P41161 whole entry): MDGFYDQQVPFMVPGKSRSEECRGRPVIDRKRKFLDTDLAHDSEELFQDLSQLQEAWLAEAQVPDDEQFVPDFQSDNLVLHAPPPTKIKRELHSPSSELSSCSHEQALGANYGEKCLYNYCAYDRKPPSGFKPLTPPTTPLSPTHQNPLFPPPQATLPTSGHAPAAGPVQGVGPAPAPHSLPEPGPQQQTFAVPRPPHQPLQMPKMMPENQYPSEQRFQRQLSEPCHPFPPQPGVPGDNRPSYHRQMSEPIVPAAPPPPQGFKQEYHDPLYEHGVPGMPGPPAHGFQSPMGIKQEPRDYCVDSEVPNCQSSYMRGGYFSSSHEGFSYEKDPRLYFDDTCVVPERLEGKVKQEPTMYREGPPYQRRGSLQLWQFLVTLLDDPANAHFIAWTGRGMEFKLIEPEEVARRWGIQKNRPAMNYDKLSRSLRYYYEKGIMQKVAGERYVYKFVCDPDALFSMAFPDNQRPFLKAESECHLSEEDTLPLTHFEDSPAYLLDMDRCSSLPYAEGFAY
Sequence of ETV1 (P50549 whole entry): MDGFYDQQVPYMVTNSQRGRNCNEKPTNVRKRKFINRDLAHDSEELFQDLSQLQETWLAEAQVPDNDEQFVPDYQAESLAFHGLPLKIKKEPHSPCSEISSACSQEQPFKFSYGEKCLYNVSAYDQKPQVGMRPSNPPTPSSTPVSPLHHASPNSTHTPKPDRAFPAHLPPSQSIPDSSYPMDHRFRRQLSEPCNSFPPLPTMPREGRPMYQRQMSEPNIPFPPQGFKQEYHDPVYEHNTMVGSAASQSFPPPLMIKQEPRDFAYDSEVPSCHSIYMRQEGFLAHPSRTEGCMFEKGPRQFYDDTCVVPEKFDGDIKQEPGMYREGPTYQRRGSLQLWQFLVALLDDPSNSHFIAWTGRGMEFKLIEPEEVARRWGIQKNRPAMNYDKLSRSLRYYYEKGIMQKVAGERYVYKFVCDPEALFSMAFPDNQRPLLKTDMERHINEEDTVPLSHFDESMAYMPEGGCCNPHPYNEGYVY
Sequence of SPIB (Q01892 whole entry): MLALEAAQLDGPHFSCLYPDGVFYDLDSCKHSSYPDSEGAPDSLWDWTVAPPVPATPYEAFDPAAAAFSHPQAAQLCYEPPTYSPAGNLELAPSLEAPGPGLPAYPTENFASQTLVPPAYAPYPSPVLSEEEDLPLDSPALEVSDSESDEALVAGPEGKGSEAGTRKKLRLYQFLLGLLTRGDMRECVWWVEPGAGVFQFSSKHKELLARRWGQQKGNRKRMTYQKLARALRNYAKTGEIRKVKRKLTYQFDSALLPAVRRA
Sequence of ELF4 (Q99607 whole entry): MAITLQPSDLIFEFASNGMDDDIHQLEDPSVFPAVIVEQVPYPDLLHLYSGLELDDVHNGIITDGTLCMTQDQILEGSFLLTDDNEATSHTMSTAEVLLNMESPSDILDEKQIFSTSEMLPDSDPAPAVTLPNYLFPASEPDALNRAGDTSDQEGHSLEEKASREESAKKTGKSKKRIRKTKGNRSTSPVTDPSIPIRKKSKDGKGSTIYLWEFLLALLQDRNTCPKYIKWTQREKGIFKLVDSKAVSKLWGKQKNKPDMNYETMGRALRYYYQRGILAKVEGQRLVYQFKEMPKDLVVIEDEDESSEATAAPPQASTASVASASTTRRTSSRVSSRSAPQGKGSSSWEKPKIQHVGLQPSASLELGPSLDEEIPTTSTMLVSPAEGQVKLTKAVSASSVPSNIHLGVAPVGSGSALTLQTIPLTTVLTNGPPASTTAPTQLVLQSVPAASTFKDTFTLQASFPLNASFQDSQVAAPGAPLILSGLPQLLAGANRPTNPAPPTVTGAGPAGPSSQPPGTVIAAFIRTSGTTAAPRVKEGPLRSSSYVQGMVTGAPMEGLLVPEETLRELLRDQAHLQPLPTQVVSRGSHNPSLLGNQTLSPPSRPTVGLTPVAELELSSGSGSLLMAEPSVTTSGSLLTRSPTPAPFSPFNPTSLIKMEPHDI

On to TGCCTG, for which the binding signal was 1.17 fold enrichment (6-mer frequency, TF over GST control) with FLI1; 1.27 fold enrichment (6-mer frequency, TF over GST control) with ELK1; 1.32 fold enrichment (6-mer frequency, TF over GST control) with GABPA; 1.32 fold enrichment (6-mer frequency, TF over GST control) with ERG; 1.33 fold enrichment (6-mer frequency, TF over GST control) with ELF1; 1.36 fold enrichment (6-mer frequency, TF over GST control) in the test with EHF. Moreover, the binding signal was 1.26 fold enrichment (6-mer frequency, TF over GST control) in the test with SPI1; 1.29 fold enrichment (6-mer frequency, TF over GST control) in the test with SPIB; 1.59 fold enrichment (6-mer frequency, TF over GST control) with ELK3; 1.16 fold enrichment (6-mer frequency, TF over GST control) in the test with FEV; 1.37 fold enrichment (6-mer frequency, TF over GST control) in the test with ETV5; 1.05 fold enrichment (6-mer frequency, TF over GST control) with HSF1. Besides, the binding signal with SPIC was 1.32 fold enrichment (6-mer frequency, TF over GST control); with ELF4, 1.22 fold enrichment (6-mer frequency, TF over GST control); in the test with ELK4, 1.25 fold enrichment (6-mer frequency, TF over GST control); in the test with ETV2, 1.2 fold enrichment (6-mer frequency, TF over GST control); with ELF3 it was 1.05 fold enrichment (6-mer frequency, TF over GST control); with ETV1 it was 1.49 fold enrichment (6-mer frequency, TF over GST control).
